Reference: PubChem BioAssay (EPA / NIEHS)
Where “and” joins values, the source holds several entries; their conditions need not be identical. Equal entries are not always repeated. Records with an inconclusive call do not appear. Some compounds were tested as several samples or in several runs, with calls that do not always agree. Calls of active or inactive are those of the source. The calls were made as follows: active = hit-call score of the fitted dose curve at least 0.9, where 1 is the maximum; inconclusive = response in the unintended direction; inactive = score below 0.9.

Biological target: chimpanzee Androgen Receptor (AR), AR (gene 747460) (UniProt O97775)
Sequence (O97775 whole entry, looked up): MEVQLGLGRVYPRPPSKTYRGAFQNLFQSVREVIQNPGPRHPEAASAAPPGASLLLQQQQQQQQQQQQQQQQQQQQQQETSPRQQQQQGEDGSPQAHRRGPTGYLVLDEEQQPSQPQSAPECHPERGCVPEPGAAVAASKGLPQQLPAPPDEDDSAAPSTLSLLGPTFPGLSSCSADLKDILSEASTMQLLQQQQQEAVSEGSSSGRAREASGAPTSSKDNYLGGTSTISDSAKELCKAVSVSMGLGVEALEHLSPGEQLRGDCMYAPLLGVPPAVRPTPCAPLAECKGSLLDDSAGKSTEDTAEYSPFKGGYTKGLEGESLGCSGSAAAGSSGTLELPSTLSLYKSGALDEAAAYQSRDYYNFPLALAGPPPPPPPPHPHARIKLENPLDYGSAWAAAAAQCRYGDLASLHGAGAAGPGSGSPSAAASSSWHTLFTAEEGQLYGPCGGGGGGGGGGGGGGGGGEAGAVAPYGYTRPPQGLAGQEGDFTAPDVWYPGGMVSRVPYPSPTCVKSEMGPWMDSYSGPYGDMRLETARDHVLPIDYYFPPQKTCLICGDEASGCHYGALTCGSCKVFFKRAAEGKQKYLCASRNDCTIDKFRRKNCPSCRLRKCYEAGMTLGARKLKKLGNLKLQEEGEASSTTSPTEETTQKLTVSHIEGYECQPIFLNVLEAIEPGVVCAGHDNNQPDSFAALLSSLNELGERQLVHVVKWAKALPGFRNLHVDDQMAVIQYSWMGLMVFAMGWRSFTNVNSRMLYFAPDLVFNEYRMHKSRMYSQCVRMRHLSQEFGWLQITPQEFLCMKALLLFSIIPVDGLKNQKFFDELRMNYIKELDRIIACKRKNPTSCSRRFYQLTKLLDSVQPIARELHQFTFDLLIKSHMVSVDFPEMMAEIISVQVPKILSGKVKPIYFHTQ
Experiment: NVS_NR_cAR: NovaScreen (NVS) Nuclear Receptor Binding Assay for chimpanzee Androgen Receptor (AR) (AID 2283346);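 also: a loss of bound radioligand signal versus DMSO counts as binding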
Experimental: NVS_NR_cAR is a biochemical, single-readout assay that uses extracted gene-proteins from Sf9/Sf21 in a cell-free assay. Measurements were taken 72 hours after chemical dosing in a 96-well plate.NVS_NR_cAR is one of one assay component(s) measured or calculated from the NVS_NR_cAR assay. It is designed to make measurements of radioligand binding, a form of binding reporter, as detected with scintillation counting signals by Lysate-based radiodetection technology.Data from the assay component NVS_NR_cAR was analyzed into 1 assay endpoint. This assay endpoint, NVS_NR_cAR, was analyzed in the positive analysis fitting direction relative to DMSO as the negative control and baseline of activity. Using a type of binding reporter, loss-of-signal activity can be used to understand changes in the binding as they relate to the gene AR. Furthermore, this assay endpoint can be referred to as a primary readout, because the performed assay has only produced 1 assay endpoint. To generalize the intended target to other relatable targets, this assay endpoint is annotated to the nuclear receptor intended target family, where the subfamily is steroidal.
Binding assays used specific radioligands (tritiated, iodinated) with non-radioactive competitive displacement ligands in agonist or antagonist protocols (as indicated) and various reference compounds and inhibitors to titrate specific binding to receptors and transporters. Most enzyme assays (CYPs, kinases, phosphatases, proteases, HDACs) used recombinant protein and specific substrates (fluorescence mostly, some colorimetric and radioactive) and inhibitors, followed by a biochemical separation of substrate and product. All assays for the biochemical HTS were initially run in duplicate at a single concentration (10 uM for CYP450 assays and 25 uM for all others). […] Each assay was run with positive and negative controls, and concurrent controls on every plate. The follow-up (secondary) screen tested active chemical-pairs in concentration series, as well as a few additional assays not tested in the primary screen, some selected negative inactives, and several cases re-run in the concentration series for confirmatory purposes.

Structure (SMILES) | AC50 | outcome
C=C(C)C(=O)[O][Sn]([CH2]CCC)([CH2]CCC)[CH2]CCC | 12.1 µM (active) | –
CC(C)(c1ccc(OCC2CO2)cc1)c1ccc(OCC2CO2)cc1 (stereo not given) | – | inactive
Cc1ccccc1C(=O)Nc1cccc(OC(C)C)c1 | – | inactive
O=C(OC1CCCCC1)c1ccccc1C(=O)OC1CCCCC1 | – | inactive
C[C@]12CC[C@H](O)CC1=CC[C@@H]1[C@@H]2CC[C@]2(C)C(=O)CC[C@@H]12 | 1.88 µM (active) | –
CC(=O)[O][Hg][c]1ccccc1 | 29.1 µM (active) | –
C[C@@H]1C[C@@H]([C@H](O)CC2CC(=O)NC(=O)C2)C(=O)[C@@H](C)C1 | – | inactive
CCC[CH2][Sn]([CH2]CCC)([CH2]CCC)[O]C(=O)c1ccccc1 | 9.94 µM (active) | –
CC1(C)CCC(Cc2ccc(Cl)cc2)C1(O)Cn1cncn1 (stereo not given) | 6.82 µM (active) | –
CNC(=O)O/N=C/C(C)(C)S(C)=O (stereo not given) | – | inactive
Oc1ccc(-c2ccccc2)cc1 | 4.83 µM (active) | inactive
COc1cc(OC)nc(NC(=O)NS(=O)(=O)c2ncccc2C(=O)N(C)C)n1 | – | inactive
COc1cc(-c2ccc(N)c(OC)c2)ccc1N | 18.5 µM (active) and 25 µM (active) | –
N#CCCO | – | inactive
CCNc1nc(NC(C)(C)C)nc(SC)n1 | – | inactive
CCN(CC)C(=O)Cl | 2.82 µM (active) | –
Cl/C=C\C[N+]12CN3CN(CN(C3)C1)C2 | 1.43 µM (active) | –
Fc1ccc(C2(Cn3cncn3)OC2c2ccccc2Cl)cc1 (stereo not given) | – | inactive
CCOC(=O)Nc1cccc(OC(=O)Nc2ccccc2)c1 | – | inactive
O=C1C2(Cl)C3(Cl)C4(Cl)C(Cl)(Cl)C5(Cl)C3(Cl)C1(Cl)C5(Cl)C24Cl (stereo not given) | – | inactive
Clc1ccc(COC(Cn2ccnc2)c2ccc(Cl)cc2Cl)cc1 (stereo not given) | 9.28 µM (active) | –
CC12CC1(C)C(=O)N(c1cc(Cl)cc(Cl)c1)C2=O (stereo not given) | – | inactive
COP(=S)(OC)Oc1ccc(Sc2ccc(OP(=S)(OC)OC)cc2)cc1 | – | inactive
CCN1CCC2(CC1)COc1cc3c(cc12)N(C(=O)c1ccc(-c2ccc(-c4nnc(C)o4)cc2C)cc1)CC3 | 16.8 µM (active) | –
Clc1ccc(C2(Cn3cncn3)CC(Br)CO2)c(Cl)c1 (stereo not given) | 7.36 µM (active) | –
CC(C)C1CCC(Cc2ccc(Cl)cc2)C1(O)Cn1cncn1 (stereo not given) | 10.3 µM (active) | –
CCC[CH2][Sn]([Cl])([Cl])[Cl] | 25 µM (active) | –
CCCCCCCCCl | – | inactive
Cc1ccc(N)cc1Cl | – | inactive
